Assay results published in PubChem BioAssay (NCATS).
Records with an inconclusive call do not appear. Activity calls are given as the source filed them. Unless noted, calls come from the whole dose curve; as a rule, active = well fitted curve in the direction sought with a large enough effect; inconclusive = small, poorly fitted or top-dose-only effect, or another doubt; inactive = no such curve, though single readings can be large; an effect the other way counts as inactive or inconclusive.

Experiments:
[1] = Cell Viability - BJ (AID 421; calls by dose curve;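 note: potency is the fitted concentration of half-maximal effect; cells exposed to compound for 40 hours at 37 °C before readout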); details: BJ fibroblast viability, qHTS
Outline: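 Cytotoxicity in human BJ foreskin fibroblasts is scored as loss of cellular ATP after a 40-hour exposure, measured by luciferase luminescence. Controls are DMSO and 100 uM tamoxifen.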

[2] = Cell Viability - Jurkat (AID 426;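 active = dose-dependent loss of cell ATP signal giving a full or clear fitted curve, ranked by lower potency value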;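 note: potency is the fitted concentration of half-maximal effect; cells exposed to compound for 40 hours at 37 °C before ATP read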); details: qHTS
Outline: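 Luminescent ATP read-out (CellTiter-Glo, 20 min at room temperature) after 40 hr compound exposure at 37 °C of Jurkat E6-1 cells, 5000/well. Decreased ATP taken as cytotoxicity; AC50 from standard Hill equation.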

[3] = Cell Viability - Hek293 (AID 427;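 active = compounds whose dose-response curve shows a full or clear partial loss of cell viability, called from curve shape rather than a numeric limit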;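 note: potency is the fitted concentration of half-maximal effect; cells exposed to compound for 40 hours at 37 °C before reading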); details: qHTS
Outline: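 qHTS, human embryonic kidney (adenovirus-transformed) cells; 40 hr cpd, 37 °C; CellTiter-Glo ATP luminescence. Norm: DMSO = 0, 100 uM tamoxifen = 100% inhibition. Hill-fit AC50.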

[4] = Cell Viability - HepG2 (AID 433; calls by dose curve;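 note: potency is the fitted concentration of half-maximal effect; potency for ATP loss meaning cytotoxicity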); details: qHTS
Outline: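 HepG2 hepatocellular carcinoma cells (1500/well) were treated with compounds for 40 h at 37 °C in complete medium; intracellular ATP was read by CellTiter-Glo luminescence. Data were normalized to DMSO and 100 uM tamoxifen, and AC50 came from Hill fits.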

[5] = Cell Viability - MRC5 (AID 434; calls by dose curve;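 note: potency is the fitted concentration of half-maximal effect; potency reflects cytotoxicity seen as loss of intracellular ATP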); details: MRC5 lung fibroblast viability, qHTS
Outline: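 AC50 values come from Hill-equation fits of intracellular ATP loss, measured by CellTiter-Glo luminescence. Normal lung fibroblasts (MRC5) had 40 hr compound treatment at 37 C, normalized between DMSO and 100 uM tamoxifen.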

[6] = Cell Viability - SK-N-SH (AID 435; calls by dose curve; note: potency is the fitted concentration of half-maximal effect); details: SK-N-SH neuroblastoma cell viability qHTS
Outline: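 SK-N-SH human neuroblastoma cells (1500/well) were exposed to compounds in complete medium for 40 h at 37 °C, and intracellular ATP was then measured by CellTiter-Glo luminescence. AC50 was taken from Hill fits, normalized to DMSO and 100 uM tamoxifen.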

[7] = Cell Viability - N2a (AID 540); details: N2a mouse neuroblastoma cell viability; at 92.2 µM (top of the series);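 note: plate controls were DMSO alone for no effect and tamoxifen control for full effect; nearly all actives have a fitted effect of over 45% in size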
Outline: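 N2a mouse neuroblastoma, 1500 cells/well, 5 hr settle; compound 40 hr, 37 °C; CellTiter-Glo 20 min RT; luminescence; Hill-fit AC50.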

[8] = Cell Viability - HUV-EC-C (AID 542); note: % is set by controls: 0 for no effect and ±100 for the full control effect; nearly all actives have a fitted effect of over 35% in size
Outline: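 Luminescent ATP read-out (CellTiter-Glo, 20 min room temperature) after 40 hr compound treatment of HUV-EC-C cells at 37 °C. Concentration-response data fitted with the standard Hill equation to give AC50; tamoxifen and doxorubicin served as positive controls.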

[9] = Cell Viability - H-4-II-E (AID 543); note: % is set by controls: 0 for no effect and ±100 for the full control effect; nearly all actives have a fitted effect of over 35% in size
Outline: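 qHTS, rat hepatoma H-4-II-E, 1500 cells/well; 40 hr compound exposure, 37 °C; CellTiter-Glo ATP luminescence after 20 min RT; AC50 by standard Hill fit.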

[10] = Cell Viability - SH-SY5Y (AID 544);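 note: 0% = DMSO alone and -100% = 100 µM tamoxifen; nearly all actives have a fitted effect of over 55% in size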
Outline: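 SH-SY5Y, 1500 cells/well, 5 hr pre-incubation 37 °C; cpd 40 hr 37 °C; CellTiter-Glo 20 min RT; luminescence (ATP) read. qHTS concentration-response, Hill fit → AC50. Tamoxifen, doxorubicin as positive controls.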

[11] = Cell Viability - Renal Proximal Tubule (AID 545);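 note: 0% = DMSO only and -100% = 100 µM tamoxifen; nearly all actives have a fitted effect of over 40% in size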
Outline: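 Primary rat renal proximal tubule cells (1000/well) were treated with compounds for 40 hr at 37 °C in complete medium. Intracellular ATP was measured by CellTiter-Glo luminescence, and AC50 values came from Hill-equation fits of concentration-response data.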

[12] = Cell Viability - Mesenchymal (AID 546);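 note: cells exposed to compound for 40 hours before reading; 0% = DMSO only and -100% = 100 µM tamoxifen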
Outline: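 CellTiter-Glo luminescence (intracellular ATP, 20 min room temperature) after 40 hr compound exposure at 37 °C of 1000 glomerulus-derived human kidney mesenchymal cells/well; AC50 values obtained by fitting qHTS concentration-response data to the Hill equation.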

[13] = Cellular Toxicity (caspase-3) HepG2 (AID 654);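 note: cells exposed to compound for 16 hours before reading; 0% = DMSO alone and 100% = caspase signal from 100 µM tamoxifen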
Outline: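 Luminescent Caspase-Glo 3/7 readout after 16 hr compound exposure of human hepatocellular carcinoma HepG2 cells at 37 °C; qHTS concentration-response, normalized DMSO = 0%, 100 uM tamoxifen = 100%; AC50 by standard Hill equation.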

[14] = Cellular Toxicity (caspase-3) Jurkat (AID 655);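 note: cells exposed to compound for 16 h at 37 °C before reading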
Outline: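 Jurkat cells (5000/well) in complete medium were treated with compounds for 16 hr at 37 °C, then Caspase-Glo 3/7 luminescence was read after 20 min at room temperature. Data normalized to DMSO (basal) and 100 uM tamoxifen (100%); AC50 from Hill fit.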

[15] = Cellular Toxicity (caspase-3) HUV-EC-C (AID 656);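 note: 0% = DMSO basal and 100% = 100 µM tamoxifen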
Outline: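 HUV-EC-C endothelial cells, 1000/well, were pre-incubated 5 hr at 37°C, then exposed to compounds for 16 hr at 37°C. Caspase-Glo 3/7 luminescence was read after 20 min at room temperature. AC50 came from Hill fits, normalized to DMSO and 100 uM tamoxifen.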

[16] = Cellular Toxicity (caspase-3) SHSY5Y (AID 657)
Outline: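 SH-SY5Y human neuroblastoma cells (1500/well) were treated with compounds for 16 h at 37 °C, then Caspase-Glo 3/7 luminescence was read after 1 h at room temperature. Data normalized to DMSO and 10 uM staurosporine; AC50 from Hill fits.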

[17] = Cellular Toxicity (caspase-3) BJ (AID 658);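 note: 0% = DMSO basal and 100% = 10 µM staurosporine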
Outline: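 Caspase-Glo 3/7 luminescence, read 1 hr after reagent at room temperature, in normal BJ fibroblasts exposed 16 hours at 37 °C. AC50 values from Hill-equation concentration-response, scaled between DMSO basal and 10 uM staurosporine as 100%.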

[18] = Cellular Toxicity (caspase-3) MRC-5 (AID 659);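 note: 0% = DMSO basal and 100% = 10 µM staurosporine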
Outline: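 Luminescent Caspase-Glo 3/7 read-out (1 h, room temperature) after a 16 h, 37 °C compound exposure of MRC-5 lung fibroblasts at 1500 cells/well. Concentration-response AC50 from Hill equation; 0% DMSO, 100% 10 uM staurosporine.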

[19] = Cellular Toxicity (caspase-3) Mesangial (AID 660);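 note: combined caspase 3 and 7 activity read by Caspase-Glo luminescence; cells exposed to compound for 16 h before the caspase read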
Outline: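 Luminescent Caspase-Glo 3/7 readout (aminoluciferin substrate cleavage, 20 min RT) after 16 h compound exposure at 37 °C of normal human mesangial cells. Signal increase normalized between DMSO basal and 100 uM tamoxifen; Hill-equation AC50.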

[20] = Cellular Toxicity (caspase-3) SK-N-SH (AID 661);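 note: 0% = DMSO basal and 100% = 10 µM staurosporine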
Outline: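 Luminescent Caspase-Glo 3/7 read-out after 16 hr compound exposure of SK-N-SH neuroblastoma cells at 37 °C. Signal increase normalized to DMSO (basal) and 10 uM staurosporine (100%); AC50 from Hill equation fits of qHTS concentration-response data.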

[21] = Cellular Toxicity (caspase-3) H-4-II-E (AID 663);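 note: cells exposed to compound for 16 hr before readout; 0% = DMSO basal and 100% = 100 µM tamoxifen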
Outline: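 Caspase 3/7 activation measured by luminescent aminoluciferin substrate cleavage after 16 hr compound treatment of H-4-II-E cells in complete medium. Increase normalized between DMSO (basal) and 100 uM tamoxifen (100%); Hill-equation AC50 from concentration-response.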

[22] = Cellular Toxicity (caspase-3) N2a (AID 665);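 note: compound exposure lasted 16 h at 37 °C before readout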
Outline: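 Luminescent Caspase-Glo 3/7 readout in N2a mouse neuroblastoma cells after 16 h compound exposure at 37 °C. Signal scaled to DMSO (basal) and 10 uM staurosporine (100%). Concentration-response fitted with Hill equation for AC50.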

[23] = Cellular Toxicity (caspase-3) NIH 3T3 (AID 666);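 note: 0% = DMSO basal and 100% = 100 µM tamoxifen stimulation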
Outline: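 NIH 3T3, 1000 cells/well, 5 hr settle then 16 hr compound at 37°C; Caspase-Glo 3/7, 20 min RT, luminescence. DMSO = basal, 100 uM tamoxifen = 100%. Hill-equation AC50, qHTS.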

[24] = Cellular Toxicity (caspase-3) Renal Proximal Tubule (AID 667);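 note: cells exposed to compound for 16 hours at 37 °C before detection; 0% = DMSO basal and 100% = 10 µM staurosporine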
Outline: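 Primary rat proximal tubule cells, 1000/well, 5 h plating at 37 °C, then compound 16 h at 37 °C. Caspase-Glo 3/7 reagent, 1 h RT, luminescence. Normalized to DMSO (basal) and 10 uM staurosporine (100%); Hill-fit AC50.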

[25] = target: Cytochrome P450 3A4 (Homo sapiens) (UniProt P08684); experiment: qHTS Assay for Inhibitors and Substrates of Cytochrome P450 3A4 (AID 884); note: % is set by controls: 0 for no effect and ±100 for the full control effect; nearly all actives have a fitted effect of over 50% in size
Outline: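 Luminescent readout of luciferin produced by CYP3A4 (20 nM) dealkylation of Luciferin-PPXE, 25 uM (its KM). NADPH-driven reaction ran 60 min at RT after 10 min compound preincubation; data scaled to 57 uM ketoconazole as 100% inhibition.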

[26] = Cell Viability - LYMP2-001 (AID 921);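 note: 0% = DMSO only and full inhibition = tetraoctylammonium bromide control wells; nearly all actives have a fitted effect of over 70% in size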
Outline: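 Human lymphoblastoid cells (Coriell), 2500 per well, were preincubated 5 hr at 37 C, then exposed to compounds in complete medium for 24 hr at 37 C. Cellular ATP was read by CellTiter-Glo luminescence; AC50 from Hill fits of concentration-response data.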

[27] = MultiTox-Fluor Cytotoxicity Assay - LYMP1-001 - Dead Cells (AID 946)
Outline: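 Seed 2500 LYMP1-001 cells/well, incubate 5 hr at 37 C; add compound, 16 hr at 37 C; add MultiTox-Fluor reagent, 60 min RT; read dead-cell fluorescence Ex/Em=485/520. Normalize to DMSO and 15 uM tetraoctylammonium bromide.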

[28] = MultiTox-Fluor Cytotoxicity Assay - LYMP1-001 - Live Cells (AID 947);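 note: 0% = DMSO only and full inhibition = tetraoctylammonium bromide control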
[29] = Cell Viability - LYMP1-002 - Assay at 16 hr (AID 948);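 note: 0% = DMSO alone and full effect = 92 µM tetraoctylammonium bromide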
Outline: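 Human lymphoblastoid cells (LYMP1-002), 2500/well, were preincubated 5 hr at 37 C, then exposed to compounds for 16 hr at 37 C in complete medium. Cellular ATP was read by CellTiter-Glo luminescence after 30 min at room temperature; AC50 from Hill fits.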

[30] = MultiTox-Fluor Cytotoxicity Assay - LYMP1-002 - Live Cells (AID 955); note: % is set by controls: 0 for no effect and ±100 for the full control effect
Outline: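 LYMP1-002 lymphoblastoid cells; 2500 cells/well; 16 hr compound exposure, 37 C; MultiTox-Fluor reagent 60 min RT; live-cell fluorescence Ex/Em=405/510; qHTS concentration-response, Hill-equation AC50; tetraoctylammonium bromide positive control.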

[31] = MultiTox-Fluor Cytotoxicity Assay - LYMP1-002 - Dead Cells (AID 960); note: nearly all actives have a fitted effect of over 60% in size
Outline: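 Readout: fluorescence at 485/520 from cell-impermeant bis-AAF-R110 cleaved by proteases leaking from damaged cells. LYMP1-002 lymphoblastoid line, 16 hr compound treatment at 37 C, concentration-response in qHTS format; Hill-equation AC50 values.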

[32] = MultiTox-Fluor Cytotoxicity Assay - LYMP1-003 - Dead Cells (AID 961); note: nearly all actives have a fitted effect of over 70% in size
Outline: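 LYMP1-003 lymphoblastoid, 2500 cells/well, 5 hr settle then 16 hr cpd at 37 C; MultiTox-Fluor reagent 60 min RT; Ex/Em 485/520 dead-cell signal; norm. DMSO = 0%, 15 uM tetraoctylammonium bromide = 100%; Hill AC50.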

[33] = MultiTox-Fluor Cytotoxicity Assay - LYMP1-003 - Live Cells (AID 962);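 note: 0% = DMSO only and full loss = 92 µM tetraoctylammonium bromide; cytotoxic hits lower the live-cell protease signal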
Outline: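 Readout: live-cell fluorescence (Ex/Em=405/510) from GF-AFC cleavage after 60 min MultiTox-Fluor reagent at room temperature. Lymphoblastoid LYMP1-003 cells, 16 hr compound treatment, 37 C. Concentration-response fitted to standard Hill equation for AC50.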

[34] = Cell Viability - LYMP1-003 - Assay at 24 hr (AID 963);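 note: plate controls were DMSO only for no effect and tetraoctylammonium bromide positive control for full effect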
Outline: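 CellTiter-Glo luminescence (intracellular ATP) read after 24 hr, 37 C compound exposure of 2500 LYMP1-003 human lymphoblastoid cells/well in complete medium; qHTS concentration series; AC50 via standard Hill equation.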

[35] = Cell Viability - LYMP1-003 - Assay at 40 hr (AID 964); note: % is set by controls: 0 for no effect and ±100 for the full control effect; nearly all actives have a fitted effect of over 60% in size
Outline: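 LYMP1-003 lymphoblastoid cells, 2500/well; 5 hr preincubation, 40 hr compound exposure, 37 C; CellTiter-Glo 30 min RT; luminescence; Hill-fit AC50. Positive control tetraoctylammonium bromide.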

[36] = Cell Viability - LYMP2-003 (AID 965);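 note: cells exposed to compounds for 24 h before reading; 0% = DMSO only and full effect = 92 µM tetraoctylammonium bromide; nearly all actives have a fitted effect of over 50% in size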
Outline: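 Human lymphoblastoid cells (2500/well) were pre-incubated 5 hr at 37 C, then exposed to compounds over a concentration range for 24 hr at 37 C. Intracellular ATP was read by CellTiter-Glo luminescence; AC50 came from Hill-equation fits.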

[37] = Cell Viability - LYMP2-004 (AID 966);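 note: plate controls were DMSO only for no effect and tetraoctylammonium bromide control for full effect; nearly all actives have a fitted effect of over 65% in size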
Outline: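 Luminescent ATP read-out (CellTiter-Glo, 30 min RT) after 24 hr compound exposure at 37 C; 2500 lymphoblastoid cells/well, complete medium. Decrease in ATP = cytotoxicity; AC50 from standard Hill model.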

[38] = Cell Viability - LYMP2-005 (AID 967);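 note: plate controls were DMSO only for no effect and 92 µM tetraoctylammonium bromide control for full effect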
Outline: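 CellTiter-Glo luminescence (cellular ATP) read-out; LYMP2-005 lymphoblastoid cells, 2500/well, 5 h pre-incubation, then 24 h compound exposure at 37 C in complete medium. Tetraoctylammonium bromide positive control; AC50 by standard Hill fit.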

[39] = Cell Viability - LYMP2-009 (AID 968);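 note: 0% = DMSO alone and the full-kill end = tetraoctylammonium bromide at 92 µM; nearly all actives have a fitted effect of over 55% in size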
[40] = Cell Viability - LYMP2-011 (AID 969);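 note: 0% = DMSO only and full inhibition = 92 µM tetraoctylammonium bromide; nearly all actives have a fitted effect of over 60% in size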
Outline: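 Luminescent ATP read-out (CellTiter-Glo, 30 min RT) after 24 hr compound exposure at 37 C in human lymphoblastoid cells, 2500 cells/well. Decreasing ATP indicates cytotoxicity; AC50 from standard Hill fit.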

[41] = Cell Viability - LYMP2-013 (AID 970)
Outline: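 CellTiter-Glo luminescence (cellular ATP) read after 30 min at RT. Cells: human lymphoblastoid line, 2500/well, 24 hr compound exposure at 37 C. Tetraoctylammonium bromide positive control; AC50 via standard Hill fit of qHTS titrations.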

[42] = Cell Viability - LYMP2-017 (AID 972)
Outline: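 Luminescent ATP read-out (CellTiter-Glo, 30 min RT) reports viable cell number. Cells: human lymphoblastoid line, 2500 per well, 5 hr preincubation, 24 hr compound exposure at 37 C. AC50 is derived from qHTS concentration-response data using the standard Hill model.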

[43] = Cell Viability - LYMP2-019 (AID 973)
Outline: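 qHTS, 1536-well; 2500 cells/well; 5 hr pre-incubation, 24 hr compound exposure, 37 C; CellTiter-Glo added, 30 min RT; luminescence read; AC50 via standard Hill equation.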

[44] = Cell Viability - LYMP2-021 (AID 974)
Outline: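 ATP luminescence (CellTiter-Glo, 30 min RT) after 24 h compound exposure at 37 C; 2500 human lymphoblastoid cells/well, 5 h settle beforehand. Cytotoxicity = concentration-dependent ATP drop, AC50 by Hill fit.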

Cytochrome P450 3A4 (Homo sapiens), sequence (P08684 whole entry, looked up): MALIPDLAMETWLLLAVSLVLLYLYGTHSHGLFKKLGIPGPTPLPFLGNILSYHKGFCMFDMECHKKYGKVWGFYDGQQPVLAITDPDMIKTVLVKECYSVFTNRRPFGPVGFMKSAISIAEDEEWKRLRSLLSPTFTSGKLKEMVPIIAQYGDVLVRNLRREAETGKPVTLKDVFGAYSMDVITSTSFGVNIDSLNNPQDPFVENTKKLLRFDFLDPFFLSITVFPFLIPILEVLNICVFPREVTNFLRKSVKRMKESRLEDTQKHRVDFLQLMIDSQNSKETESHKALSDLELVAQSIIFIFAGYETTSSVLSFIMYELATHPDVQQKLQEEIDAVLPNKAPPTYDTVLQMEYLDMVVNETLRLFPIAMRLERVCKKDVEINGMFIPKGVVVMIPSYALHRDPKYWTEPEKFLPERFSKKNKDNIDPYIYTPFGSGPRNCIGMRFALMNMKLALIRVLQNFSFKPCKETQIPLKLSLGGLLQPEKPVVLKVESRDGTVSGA

O=Cc1ccccc1
inactive: Potency [1] > 92 µM | Potency [2] > 92 µM | Potency [3] > 92 µM | Potency [4] > 92 µM | Potency [5] > 92 µM | Potency [6] > 92 µM | activity change, negative = cytotoxicity [7] 6.11% | outcome [8] | outcome [9] | outcome [10] | outcome [11] | outcome [12] | outcome [13] | outcome [14] | outcome [15] | outcome [16] | outcome [17] | outcome [18] | outcome [19] | outcome [20] | outcome [21] | outcome [22] | outcome [23] | outcome [24] | Potency [25] | outcome [26] | Potency [27] | outcome [28] | outcome [29] | outcome [30] | Potency [31] | Potency [32] | outcome [33] | outcome [34] | Potency [35] | outcome [36] | outcome [37] | outcome [38] | outcome [39] | outcome [40] | outcome [41] | outcome [42] | outcome [43] | outcome [44]
